# Test results from PubChem BioAssay (EPA / NIEHS).
# Inconclusive results are not listed. The source made the active and inactive calls. Rule for the calls, unless noted: active = hit-call score of the fitted dose curve at least 0.9, where 1 is the maximum; inactive = score below 0.9.
# What was measured:
# [1] = biological target: Paired box protein Pax-6 (Homo sapiens) (UniProt P26367); assay: ATG_Pax6_CIS: Attagene CIS-FACTORIAL HepG2 Assay for human Paired Box 6 (PAX6) (AID 2282956); conditions: HepG2 CIS-FACTORIAL PAX6 reporter transcription, RNA readout; actives raise or lower the signal
# Sequence of Paired box protein Pax-6 (Homo sapiens) (P26367 whole entry, looked up): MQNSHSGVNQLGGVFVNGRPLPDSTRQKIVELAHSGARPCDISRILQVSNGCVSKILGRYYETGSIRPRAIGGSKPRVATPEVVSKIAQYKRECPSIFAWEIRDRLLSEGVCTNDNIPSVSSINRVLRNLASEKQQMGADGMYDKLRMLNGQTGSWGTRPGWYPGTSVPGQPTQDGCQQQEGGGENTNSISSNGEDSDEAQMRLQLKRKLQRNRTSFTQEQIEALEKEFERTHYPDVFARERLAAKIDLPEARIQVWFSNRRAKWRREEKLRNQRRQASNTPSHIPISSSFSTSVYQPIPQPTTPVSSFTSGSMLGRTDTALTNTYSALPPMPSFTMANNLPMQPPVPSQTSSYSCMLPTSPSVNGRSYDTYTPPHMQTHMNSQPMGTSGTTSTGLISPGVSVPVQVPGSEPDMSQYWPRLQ
# Summary of the method: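 Multiplexed cis-reporter HepG2 system; 24 h treatment; reporter mRNA read by RT-PCR/CE fluorescence; bidirectional fit vs DMSO.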
# [2] = ATG_PXRE_CIS: Attagene CIS-FACTORIAL HepG2 Assay for human Pregnane X Receptor Element (PXRE) (AID 2282957); conditions: HepG2 Attagene CIS-FACTORIAL PXRE reporter, mRNA; actives raise or lower the signal
# Summary of the method: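 Cis-element reporter mRNA in human hepatoma HepG2 cells is measured 24 h post-dosing by RT-PCR, primer-extension labeling and capillary electrophoresis; gain or loss of signal is fitted relative to DMSO.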
# [3] = ATG_PPRE_CIS: Attagene CIS-FACTORIAL HepG2 Assay for human Peroxisome Proliferator-activated Response Element (PPRE) (AID 2282958); conditions: HepG2 PPRE cis-element reporter, Attagene transcription factor profiling; actives raise or lower the signal
# Summary of the method: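 DMSO served as negative control and baseline for bidirectional curve fitting. Signal came from PPRE-regulated reporter mRNA in HepG2 cells, measured 24 h post-dosing by RT-PCR, 6-FAM primer extension and capillary electrophoresis.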
# [4] = ATG_RORE_CIS: Attagene CIS-FACTORIAL HepG2 Assay for human RAR-related Orphan Receptor Element (RORE) (AID 2282959); conditions: HepG2 Attagene cis-factorial RORE reporter, mRNA; actives raise or lower the signal
# Summary of the method: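 Transfect HepG2 with MRTUs; treat 24 h; extract RNA; RT with oligo(dT); PCR with reporter-specific primers; 6-FAM primer extension; HpaI digest 2 h at 37 C; capillary electrophoresis. Fit vs DMSO, bidirectional.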
# [5] = ATG_Sox_CIS: Attagene CIS-FACTORIAL HepG2 Assay for human SRY-box transcription factor (SOX) (AID 2282960); conditions: HepG2 Attagene cis-factorial SOX reporter, mRNA; actives raise or lower the signal
# Summary of the method: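 Fluorescence-labelled cDNA fragments from reporter transcripts, sized by CE, give the signal. Cells: HepG2, transiently transfected with cis-regulated reporter units. Exposure 24 h; DMSO negative control; bidirectional curve fitting.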
# [6] = biological target: Transcription factor Sp1 (Homo sapiens) (UniProt P08047); assay: ATG_Sp1_CIS: Attagene CIS-FACTORIAL HepG2 Assay for human Specificity Protein 1 (Sp1) (AID 2282961); conditions: HepG2 Sp1 cis-reporter transcription, actives raise or lower the signal
# Sequence of Transcription factor Sp1 (Homo sapiens) (P08047 whole entry, looked up): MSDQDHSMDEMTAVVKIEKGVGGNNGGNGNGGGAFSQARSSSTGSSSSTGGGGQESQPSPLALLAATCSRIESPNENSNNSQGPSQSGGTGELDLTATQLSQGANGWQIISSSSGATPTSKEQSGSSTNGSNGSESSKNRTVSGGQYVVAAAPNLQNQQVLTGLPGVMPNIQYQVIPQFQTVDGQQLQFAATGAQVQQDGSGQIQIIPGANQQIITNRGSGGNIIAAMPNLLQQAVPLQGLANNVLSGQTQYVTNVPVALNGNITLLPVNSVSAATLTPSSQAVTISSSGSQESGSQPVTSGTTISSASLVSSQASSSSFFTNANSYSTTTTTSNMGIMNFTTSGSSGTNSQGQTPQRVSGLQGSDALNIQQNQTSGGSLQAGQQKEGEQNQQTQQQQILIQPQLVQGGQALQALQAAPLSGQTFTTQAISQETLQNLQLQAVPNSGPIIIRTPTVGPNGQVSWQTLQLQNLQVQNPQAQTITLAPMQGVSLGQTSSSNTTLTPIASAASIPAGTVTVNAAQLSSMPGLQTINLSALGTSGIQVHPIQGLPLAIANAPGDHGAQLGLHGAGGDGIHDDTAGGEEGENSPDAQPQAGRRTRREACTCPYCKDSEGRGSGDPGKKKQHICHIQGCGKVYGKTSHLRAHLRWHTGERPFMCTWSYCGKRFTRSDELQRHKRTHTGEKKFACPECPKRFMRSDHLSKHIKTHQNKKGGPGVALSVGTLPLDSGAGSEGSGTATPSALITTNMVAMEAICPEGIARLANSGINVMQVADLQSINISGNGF
# Summary of the method: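 Chemicals are dosed onto HepG2 cells transfected with multiple cis-promoter reporter constructs, and after 24 h reporter RNA is reverse-transcribed, PCR-amplified and resolved by capillary electrophoresis for fluorescence quantitation; activity is scored up or down against DMSO.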
# [7] = ATG_SREBP_CIS: Attagene CIS-FACTORIAL HepG2 Assay for human Sterol Regulatory Element Binding (SREBP) (AID 2282962); conditions: HepG2 Attagene cis-factorial SREBP reporter, mRNA; actives raise or lower the signal
# Summary of the method: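 mRNA induction of transfected cis-promoter reporters in HepG2 cells, 24 h post-dose. Detection: RT-PCR with 6-FAM-labelled products, HpaI digest, capillary electrophoresis. DMSO served as negative control and baseline.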
# [8] = biological target: Signal transducer and activator of transcription 3 (Homo sapiens) (UniProt P40763); assay: ATG_STAT3_CIS: Attagene CIS-FACTORIAL HepG2 Assay for human Signal Transducer and Activator of Transcription 3 (STAT3) (AID 2282963); conditions: HepG2, Attagene cis-factorial STAT3 reporter transcription; actives raise or lower the signal
# Sequence of Signal transducer and activator of transcription 3 (Homo sapiens) (P40763 whole entry, looked up): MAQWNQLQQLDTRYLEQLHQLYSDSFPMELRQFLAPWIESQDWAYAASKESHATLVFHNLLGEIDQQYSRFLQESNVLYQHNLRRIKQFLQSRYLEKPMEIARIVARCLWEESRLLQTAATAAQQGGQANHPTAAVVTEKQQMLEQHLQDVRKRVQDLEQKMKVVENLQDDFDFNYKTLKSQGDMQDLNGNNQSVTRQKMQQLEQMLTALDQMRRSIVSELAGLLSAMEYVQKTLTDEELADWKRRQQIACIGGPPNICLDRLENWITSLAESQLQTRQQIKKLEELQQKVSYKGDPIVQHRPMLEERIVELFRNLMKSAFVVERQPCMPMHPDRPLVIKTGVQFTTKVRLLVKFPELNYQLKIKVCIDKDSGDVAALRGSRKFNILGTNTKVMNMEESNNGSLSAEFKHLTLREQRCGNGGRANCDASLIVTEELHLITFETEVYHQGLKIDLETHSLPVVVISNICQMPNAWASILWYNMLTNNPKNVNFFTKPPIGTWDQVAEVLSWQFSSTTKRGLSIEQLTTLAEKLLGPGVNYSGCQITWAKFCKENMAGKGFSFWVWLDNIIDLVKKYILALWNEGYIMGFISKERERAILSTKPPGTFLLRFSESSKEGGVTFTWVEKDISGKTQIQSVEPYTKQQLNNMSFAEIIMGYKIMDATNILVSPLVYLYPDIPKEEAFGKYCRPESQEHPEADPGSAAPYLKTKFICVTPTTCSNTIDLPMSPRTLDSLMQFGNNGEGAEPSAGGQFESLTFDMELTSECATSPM
# Summary of the method: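 Transcript-level reporter assay. HepG2 transient MRTU transfection, 24 h exposure, fluorescence detection after RT-PCR and CE; DMSO baseline.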
# [9] = ATG_TA_CIS: Attagene CIS-FACTORIAL HepG2 Assay for human TA Basal Promoter (AID 2282964); conditions: HepG2 Attagene CIS-factorial TA basal promoter reporter; actives raise or lower the signal
# Summary of the method: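 Steps: transfect HepG2 with MRTUs; dose 24 h; isolate RNA, DNase-treat, reverse-transcribe; PCR and FAM-label reporter cDNA; digest with HpaI 2h at 37 C; run capillary electrophoresis. Activity fitted both directions against DMSO.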
# [10] = ATG_TCF_b_cat_CIS: Attagene CIS-FACTORIAL HepG2 Assay for human T-Cell-Factor with beta-catenin (TCF/b-cat) (AID 2282965); conditions: HepG2 TCF/beta-catenin cis-reporter transcription, actives raise or lower the signal
# Summary of the method: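 In this cis-format system, transfected HepG2 cells report endogenous transcription factor activity. Readout after 24 h exposure is reporter transcript abundance from RT-PCR and capillary electrophoresis, analysed for gain or loss of signal versus DMSO.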
# [11] = ATG_TAL_CIS: Attagene CIS-FACTORIAL HepG2 Assay for human TAL Basal Promoter (AID 2282966); conditions: HepG2 Attagene cis-factorial TAL promoter reporter; actives raise or lower the signal;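 note: background control endpoint measuring basal TAL promoter reporter mRNA not a specific factor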
# Summary of the method: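 In this cell-based multiplex, HepG2 liver cells bearing cis-promoter reporter constructs are dosed for 24 hours. Total RNA is reverse-transcribed and amplified, labelled fragments are sized by capillary electrophoresis, and signal changes are fitted bidirectionally versus DMSO.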
# [12] = ATG_TGFb_CIS: Attagene CIS-FACTORIAL HepG2 Assay for human Transforming Growth Factor (TGF) (AID 2282967); conditions: HepG2 Attagene CIS TGFb reporter, mRNA transcription; actives raise or lower the signal
# Summary of the method: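 Cells were dosed for 24 hours, after which total RNA was reverse-transcribed and reporter sequences amplified, labeled and sized by capillary electrophoresis. Activity was fitted in both directions against DMSO.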
# [13] = ATG_VDRE_CIS: Attagene CIS-FACTORIAL HepG2 Assay for human Vitamin D Receptor Element (VDRE) (AID 2282968); conditions: HepG2 VDRE cis-reporter transcription, actives raise or lower the signal
# Summary of the method: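 RT-PCR/CE readout of reporter mRNA; HepG2, transient transfection, 24 h dosing; DMSO baseline; bidirectional analysis.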
# [14] = biological target: Nuclear receptor subfamily 1 group I member 3 (Homo sapiens) (UniProt Q14994); assay: ATG_CAR_TRANS: Attagene TRANS-FACTORIAL HepG2 Assay for human Constitutive Androstane Receptor (CAR) (AID 2282969; active = hit-call score of the fitted dose curve at least 0.9, where 1 is the maximum;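 note: activators raise reporter mRNA above DMSO so AC50 marks induction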); conditions: HepG2 Attagene TRANS-FACTORIAL CAR reporter
# Sequence of Nuclear receptor subfamily 1 group I member 3 (Homo sapiens) (Q14994 whole entry, looked up, the tested form may be a part): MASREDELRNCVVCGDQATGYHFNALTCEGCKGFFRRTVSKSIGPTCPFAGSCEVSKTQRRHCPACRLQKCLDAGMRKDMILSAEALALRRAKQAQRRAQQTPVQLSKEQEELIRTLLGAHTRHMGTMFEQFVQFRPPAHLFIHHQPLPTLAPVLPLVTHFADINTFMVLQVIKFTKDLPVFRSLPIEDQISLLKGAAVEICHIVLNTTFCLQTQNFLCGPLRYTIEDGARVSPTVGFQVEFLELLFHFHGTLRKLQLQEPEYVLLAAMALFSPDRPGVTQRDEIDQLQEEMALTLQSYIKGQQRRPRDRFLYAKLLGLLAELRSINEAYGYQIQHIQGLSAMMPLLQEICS
# Summary of the method: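 HepG2 cells transiently transfected with multiplexed GAL4-UAS reporter units expressing chimeric NR-Gal4 proteins; compound exposure 24 h. Reporter mRNA measured by RT-PCR, 6-FAM labelling, HpaI digestion and capillary electrophoresis; gain-of-signal fitted against DMSO baseline.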
# [15] = biological target: X-box-binding protein 1 (Homo sapiens) (UniProt P17861); assay: ATG_Xbp1_CIS: Attagene CIS-FACTORIAL HepG2 Assay for human X-box Binding Protein 1 (XBP1) (AID 2282972); conditions: HepG2 XBP1 cis-element reporter, Attagene multiplex; actives raise or lower the signal
# Sequence of X-box-binding protein 1 (Homo sapiens) (P17861 whole entry, looked up, the tested form may be a part): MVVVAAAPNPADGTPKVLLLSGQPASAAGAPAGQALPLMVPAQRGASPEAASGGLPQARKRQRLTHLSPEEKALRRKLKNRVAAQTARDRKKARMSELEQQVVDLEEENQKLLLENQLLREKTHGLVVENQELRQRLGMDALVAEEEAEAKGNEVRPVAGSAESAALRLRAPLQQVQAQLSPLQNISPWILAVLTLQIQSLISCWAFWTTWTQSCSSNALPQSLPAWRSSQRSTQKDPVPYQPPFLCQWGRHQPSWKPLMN
# Summary of the method: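 Fluorescence-labelled cDNA fragments from reporter transcripts, separated by capillary electrophoresis, give the signal. Source: HepG2 cells transfected with promoter-driven reporter units, harvested 24 h post-dose. DMSO served as reference for bidirectional curve fitting.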
# [16] = ATG_GAL4_TRANS: Attagene TRANS-FACTORIAL HepG2 Assay for GAL4 (Internal Marker) (AID 2282976; active = hit-call score of the fitted dose curve at least 0.9, where 1 is the maximum); conditions: HepG2 Attagene TRANS GAL4 internal marker reporter
# Summary of the method: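 RT-PCR/capillary electrophoresis readout of reporter mRNA. HepG2, transient MRTU transfection (GAL4-UAS reporters), 24 h compound exposure. Background-control endpoint, positive direction vs DMSO baseline.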
# [17] = ATG_M_19_TRANS: Attagene TRANS-FACTORIAL HepG2 Assay for M19 Transcription Factor (Internal Marker) (AID 2282974; active = hit-call score of the fitted dose curve at least 0.9, where 1 is the maximum); conditions: HepG2 Attagene TRANS-FACTORIAL M19 internal marker reporter
# Summary of the method: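 Multiplexed TRANS format: HepG2 liver cells bearing transient GAL4-UAS reporter units, chemical treatment 24 h, reporter transcripts quantified by RT-PCR plus capillary electrophoresis. DMSO defines baseline.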
# [18] = biological target: Estrogen-related receptor gamma (Homo sapiens) (UniProt P62508); assay: ATG_ERRg_TRANS: Attagene TRANS-FACTORIAL HepG2 Assay for human Estrogen-Related Receptor gamma (ERRg) (AID 2282977; active = hit-call score of the fitted dose curve at least 0.9, where 1 is the maximum;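 note: hits increase reporter signal over DMSO so potencies reflect activators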); conditions: HepG2 Attagene TRANS reporter, ERRg transactivation
# Sequence of Estrogen-related receptor gamma (Homo sapiens) (P62508 whole entry, looked up, the tested form may be a part): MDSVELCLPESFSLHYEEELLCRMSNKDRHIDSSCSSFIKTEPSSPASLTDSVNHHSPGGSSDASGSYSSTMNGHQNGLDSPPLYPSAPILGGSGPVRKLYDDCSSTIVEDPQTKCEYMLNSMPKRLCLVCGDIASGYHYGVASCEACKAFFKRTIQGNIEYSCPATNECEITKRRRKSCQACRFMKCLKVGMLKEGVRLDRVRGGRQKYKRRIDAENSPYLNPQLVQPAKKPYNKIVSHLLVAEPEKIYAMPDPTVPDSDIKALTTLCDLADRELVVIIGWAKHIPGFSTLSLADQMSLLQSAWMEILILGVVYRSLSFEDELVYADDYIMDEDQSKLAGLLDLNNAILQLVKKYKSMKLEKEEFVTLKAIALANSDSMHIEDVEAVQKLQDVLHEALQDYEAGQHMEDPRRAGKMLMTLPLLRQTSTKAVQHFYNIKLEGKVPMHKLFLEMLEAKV
# Summary of the method: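 Transfect HepG2 with multiple GAL4-UAS reporter transcription units; dose chemicals 24 h; isolate RNA, reverse-transcribe with oligo(dT), PCR-amplify, label with 6-FAM, digest with HpaI; size fragments by capillary electrophoresis. DMSO serves as negative control.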
# [19] = biological target: Steroid hormone receptor ERR1 (Homo sapiens) (UniProt P11474); assay: ATG_ERRa_TRANS: Attagene TRANS-FACTORIAL HepG2 Assay for human Estrogen-Related Receptor alpha (ERRa) (AID 2282971; active = hit-call score of the fitted dose curve at least 0.9, where 1 is the maximum); conditions: HepG2 Attagene TRANS reporter, ERRa transactivation
# Sequence of Steroid hormone receptor ERR1 (Homo sapiens) (P11474 whole entry, looked up, the tested form may be a part): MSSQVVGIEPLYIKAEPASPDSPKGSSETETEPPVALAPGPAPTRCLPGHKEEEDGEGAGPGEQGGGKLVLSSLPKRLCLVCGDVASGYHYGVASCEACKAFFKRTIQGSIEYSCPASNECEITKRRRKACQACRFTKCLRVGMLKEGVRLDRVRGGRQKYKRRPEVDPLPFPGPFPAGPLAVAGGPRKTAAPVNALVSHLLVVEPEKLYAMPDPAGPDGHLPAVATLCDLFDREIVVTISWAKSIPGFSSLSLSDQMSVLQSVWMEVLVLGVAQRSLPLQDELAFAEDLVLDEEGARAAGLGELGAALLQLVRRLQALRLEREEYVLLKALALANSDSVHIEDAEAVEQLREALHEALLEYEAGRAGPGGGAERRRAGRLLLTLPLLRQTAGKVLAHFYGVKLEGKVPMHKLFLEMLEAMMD
# Summary of the method: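 Transfected HepG2, 24 h dosing, ERRa-Gal4 chimera driving GAL4-UAS reporter. Readout: reporter mRNA via RT-PCR plus capillary electrophoresis (fluorescence). Positive direction vs DMSO control.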
# [20] = biological target: Estrogen receptor (Homo sapiens) (UniProt P03372); assay: ATG_ERa_TRANS: Attagene TRANS-FACTORIAL HepG2 Assay for human Estrogen Receptor alpha (ERa) (AID 2282970; active = hit-call score of the fitted dose curve at least 0.9, where 1 is the maximum); conditions: HepG2 Attagene TRANS ERa GAL4 reporter, mRNA
# Sequence of Estrogen receptor (Homo sapiens) (P03372 whole entry, looked up, the tested form may be a part): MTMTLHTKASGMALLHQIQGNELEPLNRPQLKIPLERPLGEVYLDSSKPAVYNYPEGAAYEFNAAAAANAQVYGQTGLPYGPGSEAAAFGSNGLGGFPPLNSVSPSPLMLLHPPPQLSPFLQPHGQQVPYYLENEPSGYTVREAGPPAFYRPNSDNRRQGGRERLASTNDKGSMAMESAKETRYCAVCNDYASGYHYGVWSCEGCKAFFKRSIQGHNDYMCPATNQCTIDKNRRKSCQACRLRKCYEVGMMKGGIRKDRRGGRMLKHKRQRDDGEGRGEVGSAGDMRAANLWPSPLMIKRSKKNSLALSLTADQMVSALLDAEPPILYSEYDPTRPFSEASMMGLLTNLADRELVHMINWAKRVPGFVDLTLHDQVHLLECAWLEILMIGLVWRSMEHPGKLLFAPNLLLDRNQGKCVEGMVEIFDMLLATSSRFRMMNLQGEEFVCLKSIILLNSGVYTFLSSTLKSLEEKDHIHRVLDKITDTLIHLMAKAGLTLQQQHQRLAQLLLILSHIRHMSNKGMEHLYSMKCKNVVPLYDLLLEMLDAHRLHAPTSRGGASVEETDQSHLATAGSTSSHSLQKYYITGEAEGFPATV
# Summary of the method: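 After 24 h of compound treatment, RNA from HepG2 cells bearing transfected GAL4-UAS reporter constructs is converted to cDNA, amplified and fluorescently labelled. Capillary electrophoresis resolves the ERa-linked reporter; DMSO serves as negative control.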
structure (smiles),measurement,setting,value
ClC(c1ccccc1)(c1ccccc1)c1ccccc1,outcome,[1],inactive
same,AC50,[2],2.59 µM (active)
same,outcome,[3],inactive
same,outcome,[4],inactive
same,outcome,[5],inactive
same,outcome,[6],inactive
same,outcome,[7],inactive
same,outcome,[8],inactive
same,outcome,[9],inactive
same,outcome,[10],inactive
same,outcome,[11],inactive
same,outcome,[12],inactive
same,AC50,[13],5.98 µM (active)
same,outcome,[14],inactive
same,outcome,[15],inactive
same,outcome,[16],inactive
Cc1ccc(N)c(S(=O)(=O)O)c1,outcome,[1],inactive
same,outcome,[2],inactive
same,outcome,[3],inactive
same,outcome,[4],inactive
same,outcome,[5],inactive
same,outcome,[6],inactive
same,outcome,[7],inactive
same,outcome,[8],inactive
same,outcome,[9],inactive
same,outcome,[10],inactive
same,outcome,[11],inactive
same,outcome,[12],inactive
same,outcome,[13],inactive
same,outcome,[15],inactive
CCCCOCC,outcome,[1],inactive
same,outcome,[2],inactive
same,outcome,[3],inactive
same,outcome,[4],inactive
same,outcome,[5],inactive
same,outcome,[6],inactive
same,outcome,[7],inactive
same,outcome,[8],inactive
same,outcome,[9],inactive
same,outcome,[10],inactive
same,outcome,[11],inactive
same,outcome,[12],inactive
same,outcome,[13],inactive
same,outcome,[14],inactive
same,outcome,[15],inactive
same,outcome,[17],inactive
same,outcome,[16],inactive
same,outcome,[18],inactive
FC(F)(F)COCC(F)(F)F,outcome,[1],inactive
same,outcome,[2],inactive
same,outcome,[3],inactive
same,outcome,[4],inactive
same,outcome,[5],inactive
same,outcome,[6],inactive
same,outcome,[7],inactive
same,outcome,[8],inactive
same,outcome,[9],inactive
same,outcome,[10],inactive
same,outcome,[11],inactive
same,outcome,[12],inactive
same,outcome,[13],inactive
same,outcome,[14],inactive
same,outcome,[19],inactive
same,outcome,[15],inactive
same,outcome,[17],inactive
same,outcome,[16],inactive
COC(=O)C=C(C)CCC=C(C)C,outcome,[1],inactive
same,AC50,[2],7.51 µM (active)
same,outcome,[3],inactive
same,outcome,[4],inactive
same,outcome,[5],inactive
same,outcome,[6],inactive
same,outcome,[7],inactive
same,outcome,[8],inactive
same,outcome,[9],inactive
same,outcome,[10],inactive
same,outcome,[11],inactive
same,outcome,[12],inactive
same,AC50,[13],10.5 µM (active)
same,outcome,[20],inactive
same,outcome,[19],inactive
same,outcome,[15],inactive
same,outcome,[18],inactive
CC1(C)CCC[C@]2(C)[C@H]3CCO[C@]3(C)CC[C@@H]12,outcome,[1],inactive
same,AC50,[2],7.46 µM (active)
same,outcome,[3],inactive
same,AC50,[4],100 µM (active)
same,outcome,[5],inactive
same,outcome,[6],inactive
same,AC50,[7],145 µM (active)
same,outcome,[8],inactive
same,outcome,[9],inactive
same,outcome,[10],inactive
same,outcome,[11],inactive
same,outcome,[12],inactive
same,outcome,[13],inactive
same,outcome,[14],inactive
same,outcome,[15],inactive
same,outcome,[16],inactive
CC(=O)c1c(C)c([N+](=O)[O-])c(C(C)(C)C)c([N+](=O)[O-])c1C,outcome,[1],inactive
same,AC50,[2],2.28 µM (active)
same,outcome,[3],inactive
same,outcome,[4],inactive
same,outcome,[5],inactive
same,outcome,[6],inactive
same,outcome,[7],inactive
same,outcome,[8],inactive
same,outcome,[9],inactive
same,outcome,[10],inactive
same,outcome,[11],inactive
same,AC50,[12],100 µM (active)
same,AC50,[13],4.01 µM (active)
same,outcome,[14],inactive
same,outcome,[15],inactive
